Measured values as given in PubChem BioAssay (Tox21).
Inconclusive results are not listed. The source made the active and inactive calls. Calls follow the shape of the full dose curve.

Experiment: qHTS assay to identify small molecule agonists of the AP-1 signaling pathway - cell viability counter screen (AID 1159525); also: nearly all actives have a fitted effect of over 55% in size
Settings: ME-180 (cervical carcinoma) AP-1-bla cells viability, ATP luminescence, 5 h; series mostly up to 76.8 µM; viability change, negative = cytotoxic: at the top concentration
From the text: National Center for Advancing Translational Sciences [NCATS]
NIH Chemical Genomics Center [NCGC]
U.S. Environmental Protection Agency [EPA]
National Institutes of Environmental Health Sciences [NIEHS]
National Toxicology Program [NTP]
U.S. Food and Drug Administration [FDA]
Activator protein-1 (AP-1), a transcription factor, plays an important role in tumor genesis by regulating genes involved in cell proliferation, differentiation, apoptosis, and angiogenesis. AP-1 activity is induced by a complex network of signaling pathways that involves extracellular signals, such as growth factors. The AP-1 protein complex formed from c-Fos and c-Jun binding to the AP-1 response element results in transcriptional activation of genes containing such elements within their promoter.
Low molecular weight molecules have been discovered and developed to modulate various components of these signaling pathways, for example, MAP kinase inhibitors. However, many points of pathway modulation remain untested due to the lack of chemical probes making this signaling locus of general interest.
Using a beta-lactamase reporter-gene under control of the AP-1 response element, a cell-based assay [CellSensor(TM) AP-1-bla ME-180 developed by Invitrogen Corp.] was used to measure EGF-induced signaling. The Tox21 10K library compounds were measured for their ability to positively modulate the action of EC50 EGF on reporter gene activity. Compounds were screened in a 15-pt titration series in 1536-well format. The cytotoxicity of the Tox21 compound library against this cell line was tested in parallel by measuring the intra cellular ATP content in the same wells.
Tox21 Assay Protocol Summary:
2500 cells/5uL in Opti-MEM medium containing 0.5% dialyzed FBS, 0.1 mM NEAA, 1 mM sodium pyruvate and 10 mM HEPES was dispensed into 1536-well black wall/clear bottom plates using a Multidrop dispenser and cells were cultured at 37 degrees Celsius overnight. Next day 23 nL of compounds dissolved in DMSO, positive controls or DMSO were delivered to each well using a pin tool. The plates were incubated at 37 degrees Celsius for 5 hours. 1 uL of LiveBLAzerTM B/G FRET substrate (Solution A+B+C+D) was added to each well using a Flying Reagent Dispenser. After incubated at room temperature for 2.5 hours the plates were measured on an EnVision plate reader at Excitation 405nm, Emission1=460nm and Emission 2=530nm. The %Activity was determined from the ratio of 460nm/530nm.
After the plates were read for Beta-Lactamase assay on Envision; 3 ul Cell Titer Glo (Promega) was added to measure the cytotoxicity and the plates were then incubated at RT in dark for 30 min. The luminescence was read on ViewLux (Perkin Elmer, Shelton, CT) using 6 sec exposure. ViewLux data was expressed as relative luminescence units.
For primary data analysis, raw plate reads for each titration point were first normalized relative to […] EGF control (100%) and DMSO only wells (basal, 0%).
For primary data analysis for viability assay, raw plate reads for each titration point were first normalized Tetra n-octyl ammonium bromide control (-100%) and DMSO (control, 100%).

Row | Structure (SMILES) | viability change, negative = cytotoxic
1 | CC1(C)SC(C)(C)SC(C)(C)S1 | -6.01% (inactive)
2 | CC(=O)O[C@H](CC(=O)[O-])C[N+](C)(C)C | -0.418% (inactive)
3 | CC(CCO)CCCC(C)(C)O (stereo not given) | -3.26% (inactive)
4 | CCCCCCCCCCCCCCCCCC(=O)OCCCCCCCCCCCCCC(C)C | 3.32% (inactive)
5 | CCC(=O)Nc1cccc(N)c1 | 2.71% (inactive)
6 | Cc1nc(-c2ccc(OCC(C)C)c(C#N)c2)sc1C(=O)O | -0.144% [at 35.3 µM] (inactive)
7 | OCCCCCCO | 13.6% (inactive)
8 | OCC(O)[C@@H](O)[C@H](O)[C@H](O)CO[C@H]1O[C@H](CO)[C@@H](O)[C@H](O)[C@H]1O (stereo not given in full) | -10.1% (inactive)
9 | CC(C)c1cccc(O)c1 | 2.83% (inactive)
10 | NS(=O)(=O)c1cc2c(cc1Cl)NC(CSCc1ccccc1)=NS2(=O)=O | 11.1% [at 35.3 µM] (inactive)
11 | COC(=O)CCCCCCCCC(=O)OC | -0.488% (inactive)
12 | OC/C=C/c1ccccc1 | 3.64% (inactive)
13 | C/C=C1\C(=O)C[C@H]2[C@@H]3CCC4=CC(=O)CC[C@]4(C)[C@H]3CC[C@]12C | 4.59% [at 35.3 µM] (inactive)
14 | O=[N+]([O-])c1ccc(Oc2ccc([N+](=O)[O-])cc2)cc1 | 0.596% (inactive)
15 | C=C(C)[C@@H]1CCC2=CC(=O)C[C@@H](C)[C@]2(C)C1 | -0.22% (inactive)
16 | COC(=O)c1ccc(C(=O)OC)c(C(=O)OC)c1 | -0.99% (inactive)
17 | O=C1CC2(CCCC2)CC(=O)N1 | -0.0154% [at 35.3 µM] (inactive)
18 | OC[C@H]1O[C@@H]2O[C@H]3[C@H](O)[C@@H](O)[C@@H](O[C@H]4[C@H](O)[C@@H](O)[C@@H](O[C@H]5[C@H](O)[C@@H](O)[C@@H](O[C@H]6[C@H](O)[C@@H](O)[C@@H](O[C@H]7[C@H](O)[C@@H](O)[C@@H](O[C@H]8[C@H](O)[C@@H](O)[C@@H](O[C@H]9[C@H](O)[C@@H](O)[C@@H](O[C@H]1[C@H](O)[C@H]2O)O[C@@H]9CO)O[C@@H]8CO)O[C@@H]7CO)O[C@@H]6CO)O[C@@H]5CO)O[C@@H]4CO)O[C@@H]3CO | 1.49% [at 35.3 µM] (inactive)
19 | CCN(CC)C(=O)c1ccc(O)c(OC)c1 | -11.6% [at 35.3 µM] (inactive)
20 | COc1cc(C)cc(O)c1 | 0.592% (inactive)

Row | Structure (SMILES) | viability change, negative = cytotoxic
21 | CC(C)c1cccc(C(C)C)c1N | -0.408% (inactive)
22 | CNc1ncnc2nc[nH]c12 | -0.859% (inactive)
23 | CN(C)CCOC(c1ccc(Cl)cc1)c1ccccn1 (stereo not given) | 0.493% [at 35.3 µM] (inactive)
24 | CC(C)(C)CC(C)(C)N | 5.6% (inactive)
25 | CC(C)(C)OC(=O)N1C[C@@H](F)C[C@H]1C(=O)O | -1.56% (inactive)
26 | CCCCCCCCC=O | 0.692% (inactive)
27 | CC(C)[C@H](N)C(=O)OCCOCn1cnc2c(=O)[nH]c(N)nc21 | 2.32% [at 35.3 µM] (inactive)
28 | CCCCCCCCN(C)CCCCCCCC | 1.19% (inactive)
29 | CC(C)COC(=O)c1ccccc1O | -2.62% (inactive)
30 | CCCCCCCCCCCl | 2.62% (inactive)
31 | CCCCCCOC(=O)c1ccccc1O | -3.08% (inactive)
32 | CCCCN(CCO)CCO | 0.291% (inactive)
33 | O=C(O)c1ccccc1-c1ccc(C(F)(F)F)cc1 | 0.653% [at 35.3 µM] (inactive)
34 | CC(=O)N[C@@H](CCC(N)=O)C(=O)O | -0.541% [at 35.3 µM] (inactive)
35 | Nc1ncnc2c1ncn2Cc1c(F)cccc1Cl | -4.52% [at 35.3 µM] (inactive)
36 | O=C1OC(=O)c2cc([N+](=O)[O-])ccc21 | 0.822% (inactive)
37 | CC(C)COC(=O)C(C)C | 1.53% (inactive)
38 | CCCCCCCCCCCCCCCCCCOCC(O)CO (stereo not given) | 1.57% [at 35.3 µM] (inactive)
39 | CCC(C)(C)C1CCC(OC)CC1 (stereo not given) | -0.285% (inactive)
40 | O=C(O)c1ccc[n+]([O-])c1 | 0.478% [at 35.3 µM] (inactive)
